Results filed as inconclusive are left out. The source made the active and inactive calls. The calls were made as follows: active = hit-call score of the fitted dose curve at least 0.9, where 1 is the maximum; inconclusive = response in the unintended direction; inactive = score below 0.9.

Oxysterols receptor LXR-alpha (Homo sapiens), sequence (Q13133 whole entry, looked up, the tested form may be a part): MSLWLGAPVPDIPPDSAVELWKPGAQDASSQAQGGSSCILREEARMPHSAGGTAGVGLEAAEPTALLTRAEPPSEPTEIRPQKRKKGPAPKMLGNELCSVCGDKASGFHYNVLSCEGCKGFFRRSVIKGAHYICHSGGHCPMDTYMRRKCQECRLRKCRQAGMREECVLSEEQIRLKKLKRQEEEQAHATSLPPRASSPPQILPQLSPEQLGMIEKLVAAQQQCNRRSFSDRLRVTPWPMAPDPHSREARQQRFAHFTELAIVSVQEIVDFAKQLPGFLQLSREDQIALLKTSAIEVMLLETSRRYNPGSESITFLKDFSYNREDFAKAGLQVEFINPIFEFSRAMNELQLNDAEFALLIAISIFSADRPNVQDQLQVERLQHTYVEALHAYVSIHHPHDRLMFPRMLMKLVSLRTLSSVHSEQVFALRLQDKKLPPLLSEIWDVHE

The first assay addresses Oxysterols receptor LXR-alpha (Homo sapiens) (UniProt Q13133). The assay can be described thus: ATG_LXRa_TRANS: Attagene TRANS-FACTORIAL HepG2 Assay for human Liver X Receptor alpha (LXRa) (AID 2282980). The note with it: HepG2 Attagene TRANS reporter, LXRa transactivation. The procedure, abridged: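 HepG2 cells were transiently transfected with multiplexed reporter units driven by chimeric LXRa–GAL4 fusion proteins, then dosed for 24 h. Reporter mRNA was quantified by RT-PCR, fluorescent labelling and capillary electrophoresis; gain of signal fitted against DMSO baseline.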
Take `CC(C)(C)OOC(C)(C)CCC(C)(C)OOC(C)(C)C`: the molecule was called inactive. Same read-out and setting: the entry for `COc1cc(C=O)cc2c1[C@H](COC(N)=O)[C@]1(OC(C)=O)ON2C[C@H]2[C@@H]1N2C(C)=O` is “inactive”; for `O=Cc1ccco1` it is “inactive”; for `COC(=O)c1ccccc1N` it is “inactive”. The same measure, in the same setting: the result for `[O-][Cl+]O` reads “inactive”; that for `CCC12COCN1COC2`, “inactive”.

On to `CCN(CC)N=O`, for which the molecule was called inactive.

Take `OCCOCCO`: the call was inactive.

The target of the next assay is Oxysterols receptor LXR-beta (Homo sapiens) (UniProt P55055). As to the kind of experiment: ATG_LXRb_TRANS: Attagene TRANS-FACTORIAL HepG2 Assay for human Liver X Receptor beta (LXRb) (AID 2282981). The settings on record: HepG2 Attagene TRANS GAL4-LXRb reporter, mRNA. The method, boiled down: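 Cells: HepG2, transiently transfected with GAL4-UAS reporter units plus LXRb-Gal4 fusion. Treatment: 24 h. Detection: reporter mRNA by RT-PCR, 6-FAM labelling, HpaI digestion, capillary electrophoresis.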
Oxysterols receptor LXR-beta (Homo sapiens), sequence (P55055 whole entry, looked up, the tested form may be a part): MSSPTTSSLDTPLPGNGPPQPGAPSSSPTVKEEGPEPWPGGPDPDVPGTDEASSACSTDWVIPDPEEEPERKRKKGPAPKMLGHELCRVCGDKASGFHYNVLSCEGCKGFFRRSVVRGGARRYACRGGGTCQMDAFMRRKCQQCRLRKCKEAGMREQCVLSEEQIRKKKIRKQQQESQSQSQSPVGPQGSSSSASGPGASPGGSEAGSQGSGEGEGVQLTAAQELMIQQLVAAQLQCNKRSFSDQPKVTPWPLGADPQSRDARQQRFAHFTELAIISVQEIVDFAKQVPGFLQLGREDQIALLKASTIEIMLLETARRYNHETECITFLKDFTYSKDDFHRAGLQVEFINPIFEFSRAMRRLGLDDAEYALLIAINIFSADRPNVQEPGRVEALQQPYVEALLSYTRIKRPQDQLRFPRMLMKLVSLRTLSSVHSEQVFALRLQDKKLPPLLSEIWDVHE
Turning to `O=C1CCCO1`, the outcome was inactive. The same measure, in the same setting: the result for `CCCCC(CC)COC(=O)c1ccc(C(=O)OCC(CC)CCCC)c(C(=O)OCC(CC)CCCC)c1` (centres undefined) reads “inactive”.

With `CC(O)CCO` (centres undefined), the call was inactive. Same read-out and setting: the entry for `COC(=O)Nc1nc2ccccc2[nH]1` is “inactive”; for `OCCCBr` it is “inactive”; for `CC(C)(C)OOC(=O)c1ccccc1` it is “inactive”. The same measure, in the same setting: the entry for `CCC12COCN1COC2` is “inactive”. As to `C[N+](C)(C)CC1CO1` (centres undefined), the molecule was classed as inactive. Same read-out and setting: the entry for `CCN(CC)CCO` is “inactive”; for `C1=Cc2cccc3cccc1c23` it is “inactive”; for `OCCOCCO` it is “inactive”. With `Clc1ccc(Cl)c(Cl)c1`, the result was inactive.

Test system in a further assay: not listed separately
The assay can be described thus: ATG_M_06_TRANS: Attagene TRANS-FACTORIAL HepG2 Assay for M06 Transcription Factor (Internal Marker) (AID 2282983).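 Also: reporter transcript level by RT-PCR then capillary electrophoresis fluorescence.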 The note with it: HepG2 Attagene TRANS M06 internal marker reporter. The method, boiled down: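 HepG2 cells transiently transfected with multiplexed GAL4-UAS reporter transcription units; after 24 h compound exposure, reporter mRNA measured by RT-PCR, FAM-labelled primer extension, HpaI digestion and capillary electrophoresis. Gain-of-signal fitted versus DMSO baseline; background control readout.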
On to `c1ccc2c(c1)-c1cccc3cccc-2c13`, for which the call was inactive.

Take `Cc1ccc([N+](=O)[O-])cc1`: the molecule was classed as inactive.

Regarding `N#CC(Br)(Br)C(N)=O`, the molecule was called inactive.

`CC(C)(C)OOC(C)(C)CCC(C)(C)OOC(C)(C)C`: the outcome was inactive. Same read-out and setting: the result for `O=C1CCCO1` reads “inactive”.

On to `CCCCC(CC)COC(=O)c1ccc(C(=O)OCC(CC)CCCC)c(C(=O)OCC(CC)CCCC)c1` (centres undefined), for which the result was inactive. As to `COc1cc(C=O)cc2c1[C@H](COC(N)=O)[C@]1(OC(C)=O)ON2C[C@H]2[C@@H]1N2C(C)=O`, the result was inactive.

For `CC(O)CCO` (centres undefined), the outcome was inactive. Still for that read-out and setting: the entry for `COC(=O)Nc1nc2ccccc2[nH]1` is “inactive”. Still for that read-out and setting: the result for `Cc1ccc(N)c(N)c1` reads “inactive”. With `OCCCBr`, the molecule was classed as inactive.

As to `Nc1cc(Cl)cc(C(=O)O)c1Cl`, the molecule was classed as inactive. Still for that read-out and setting: the entry for `CC(C)(C)OOC(=O)c1ccccc1` is “inactive”; for `Cc1ccc(N=C=O)cc1N=C=O` it is “inactive”. The same measure, in the same setting: the entry for `[O-][Cl+]O` is “inactive”; for `CCOc1cccc(C2(N3CCN(c4ccccc4)CC3)CCC(C)CC2)c1` (centres undefined) it is “inactive”; for `CCN(CC)N=O` it is “inactive”. Same read-out and setting: the entry for `CCN(CC)CCO` is “inactive”; for `C1=Cc2cccc3cccc1c23` it is “inactive”; for `Clc1ccc(Cl)c(Cl)c1` it is “inactive”.

Test system in another assay: not listed separately
The assay can be described thus: ATG_M_32_TRANS: Attagene TRANS-FACTORIAL HepG2 Assay for M32 Transcription Factor (Internal Marker) (AID 2282984). The settings on record: HepG2 Attagene TRANS M32 internal marker reporter. The method, boiled down: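 Using transiently transfected HepG2 cells exposed to test chemicals for 24 h, reporter transcripts are converted to labelled cDNA fragments and quantified by capillary electrophoresis. DMSO defines the activity baseline.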
On to `COc1cc(C=O)cc2c1[C@H](COC(N)=O)[C@]1(OC(C)=O)ON2C[C@H]2[C@@H]1N2C(C)=O`, for which the molecule was classed as inactive.

Regarding `CC(O)CCO` (centres undefined), the molecule was classed as inactive. On the same count and under the same terms, the entry for `COC(=O)Nc1nc2ccccc2[nH]1` is “inactive”; for `[O-][Cl+]O` it is “inactive”; for `C[N+](C)(C)CC1CO1` (centres undefined) it is “inactive”. On the same count and under the same terms, the entry for `Cc1ccc(N)cc1` is “inactive”; for `CS(=O)(=O)NC(=O)c1cc(Oc2ccc(C(F)(F)F)cc2Cl)ccc1[N+](=O)[O-]` it is “inactive”; for `C1=Cc2cccc3cccc1c23` it is “inactive”. Still for that read-out and setting: the result for `OCCOCCO` reads “inactive”.

The record behind these values is PubChem BioAssay (EPA / NIEHS).
